According to the supplement of paper PMC11732987, “Enantioselective OTUD7B fragment discovery through chemoproteomics screening and high-throughput optimisation” (Communications Chemistry, 2025):

How the values were obtained:
Assay in all cases: log2 ratio of Biotin-Ahx-Ub-VS probe labelling (fragment/DMSO); higher = less target engagement (more negative = stronger competition), active = hit call of the paper (q ≤ 0.05, log2 ratio ≤ -1)
Settings in all cases: compound concentration: 200 uM; treatment time: 3 h
[1] = biological target: USP34 (UniProt Q70CQ2)
Procedure, shortened: (§1)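 HEK293T lysate (495 µg per sample, in Tris/CHAPS/IGEPAL buffer with protease inhibitors) was treated in triplicate with fragment at 200 µM or with DMSO for 3 h. It was then treated with Biotin-Ahx-Ub-VS (0.5 µM final) for 1 h. Labelled DUBs were NeutrAvidin-enriched, digested with LysC and trypsin, and run by diaPASEF LC-MS/MS. Spectronaut label-free quantities were global-median-normalised. Values are average log2 ratios fragment/DMSO by unpaired t-test, using proteins with ≥2 unique peptides.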

[2] = biological target: T1, USP36 (UniProt Q9P275)
T1 sequence (whole entry): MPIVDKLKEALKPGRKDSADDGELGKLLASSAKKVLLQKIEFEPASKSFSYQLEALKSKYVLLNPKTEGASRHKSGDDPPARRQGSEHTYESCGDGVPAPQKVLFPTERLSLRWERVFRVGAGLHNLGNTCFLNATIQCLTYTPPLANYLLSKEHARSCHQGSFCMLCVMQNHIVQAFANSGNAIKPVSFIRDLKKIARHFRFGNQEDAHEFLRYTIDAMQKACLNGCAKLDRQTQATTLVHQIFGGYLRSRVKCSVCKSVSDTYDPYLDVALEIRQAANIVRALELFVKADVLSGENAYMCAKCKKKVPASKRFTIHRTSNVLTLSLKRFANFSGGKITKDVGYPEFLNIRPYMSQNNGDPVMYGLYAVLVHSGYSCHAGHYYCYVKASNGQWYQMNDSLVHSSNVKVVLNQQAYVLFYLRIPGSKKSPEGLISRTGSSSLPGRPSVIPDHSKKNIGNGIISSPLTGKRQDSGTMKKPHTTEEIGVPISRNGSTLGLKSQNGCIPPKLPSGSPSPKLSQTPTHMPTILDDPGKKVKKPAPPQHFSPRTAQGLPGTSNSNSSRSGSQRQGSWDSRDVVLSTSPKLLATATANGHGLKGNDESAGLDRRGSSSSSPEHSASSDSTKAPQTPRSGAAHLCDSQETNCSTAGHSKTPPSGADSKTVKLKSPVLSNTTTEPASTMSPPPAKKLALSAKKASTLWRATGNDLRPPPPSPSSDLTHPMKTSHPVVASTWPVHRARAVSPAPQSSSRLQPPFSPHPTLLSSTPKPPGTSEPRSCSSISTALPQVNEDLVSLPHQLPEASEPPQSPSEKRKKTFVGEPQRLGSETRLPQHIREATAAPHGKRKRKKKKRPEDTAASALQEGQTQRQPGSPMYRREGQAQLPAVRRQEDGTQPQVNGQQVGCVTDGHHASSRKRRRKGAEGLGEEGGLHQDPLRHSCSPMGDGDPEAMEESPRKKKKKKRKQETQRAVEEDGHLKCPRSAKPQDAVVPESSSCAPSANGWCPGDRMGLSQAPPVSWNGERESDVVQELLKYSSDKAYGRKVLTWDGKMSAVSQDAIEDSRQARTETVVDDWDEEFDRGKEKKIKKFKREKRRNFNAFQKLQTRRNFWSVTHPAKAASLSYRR
Procedure, shortened: as §1

[3] = biological target: T2, USP38 (UniProt Q8NB14)
T2 sequence (whole entry): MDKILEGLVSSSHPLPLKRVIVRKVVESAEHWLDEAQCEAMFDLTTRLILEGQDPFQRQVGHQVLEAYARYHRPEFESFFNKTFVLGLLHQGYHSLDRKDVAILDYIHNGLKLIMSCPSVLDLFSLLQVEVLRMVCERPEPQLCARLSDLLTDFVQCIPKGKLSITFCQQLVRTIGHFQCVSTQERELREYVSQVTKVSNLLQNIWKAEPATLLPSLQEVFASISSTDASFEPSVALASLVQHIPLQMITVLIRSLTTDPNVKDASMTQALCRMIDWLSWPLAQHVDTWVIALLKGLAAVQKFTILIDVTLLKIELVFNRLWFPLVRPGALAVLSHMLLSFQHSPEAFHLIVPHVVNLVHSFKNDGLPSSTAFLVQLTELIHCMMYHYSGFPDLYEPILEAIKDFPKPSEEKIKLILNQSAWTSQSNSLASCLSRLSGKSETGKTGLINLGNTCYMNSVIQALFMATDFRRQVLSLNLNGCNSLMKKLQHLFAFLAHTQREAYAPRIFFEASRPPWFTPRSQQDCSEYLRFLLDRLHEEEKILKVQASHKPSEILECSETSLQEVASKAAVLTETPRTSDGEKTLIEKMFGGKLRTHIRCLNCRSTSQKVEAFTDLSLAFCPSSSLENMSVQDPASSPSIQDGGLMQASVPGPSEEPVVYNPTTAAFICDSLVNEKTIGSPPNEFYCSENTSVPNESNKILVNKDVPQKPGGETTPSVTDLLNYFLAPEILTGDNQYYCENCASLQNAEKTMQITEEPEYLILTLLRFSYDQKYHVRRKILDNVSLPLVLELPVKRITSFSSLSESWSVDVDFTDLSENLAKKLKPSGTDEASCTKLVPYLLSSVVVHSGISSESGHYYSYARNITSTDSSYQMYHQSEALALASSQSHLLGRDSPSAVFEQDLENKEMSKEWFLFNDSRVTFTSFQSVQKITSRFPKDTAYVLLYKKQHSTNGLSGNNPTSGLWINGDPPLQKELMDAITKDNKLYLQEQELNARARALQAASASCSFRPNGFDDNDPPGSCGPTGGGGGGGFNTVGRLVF
Procedure, shortened: as §1

[4] = biological target: T3, USP39 (UniProt Q53GS9)
T3 sequence (whole entry): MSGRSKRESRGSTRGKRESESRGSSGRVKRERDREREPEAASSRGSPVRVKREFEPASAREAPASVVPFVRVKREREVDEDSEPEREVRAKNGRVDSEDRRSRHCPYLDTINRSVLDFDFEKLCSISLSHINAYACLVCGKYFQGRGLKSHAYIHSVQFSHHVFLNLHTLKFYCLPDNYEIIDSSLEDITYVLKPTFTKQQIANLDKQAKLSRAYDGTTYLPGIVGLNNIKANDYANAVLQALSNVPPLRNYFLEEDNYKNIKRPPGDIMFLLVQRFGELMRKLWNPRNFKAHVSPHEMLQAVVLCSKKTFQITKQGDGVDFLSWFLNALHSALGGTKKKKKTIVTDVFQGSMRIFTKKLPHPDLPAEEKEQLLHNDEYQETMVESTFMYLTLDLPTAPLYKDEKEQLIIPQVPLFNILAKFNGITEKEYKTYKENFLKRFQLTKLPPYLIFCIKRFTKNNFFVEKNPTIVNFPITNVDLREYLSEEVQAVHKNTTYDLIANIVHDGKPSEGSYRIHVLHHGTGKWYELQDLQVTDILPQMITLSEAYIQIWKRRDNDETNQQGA
Procedure, shortened: as §1

[5] = biological target: T4, USP4 (UniProt Q13107)
T4 sequence (whole entry): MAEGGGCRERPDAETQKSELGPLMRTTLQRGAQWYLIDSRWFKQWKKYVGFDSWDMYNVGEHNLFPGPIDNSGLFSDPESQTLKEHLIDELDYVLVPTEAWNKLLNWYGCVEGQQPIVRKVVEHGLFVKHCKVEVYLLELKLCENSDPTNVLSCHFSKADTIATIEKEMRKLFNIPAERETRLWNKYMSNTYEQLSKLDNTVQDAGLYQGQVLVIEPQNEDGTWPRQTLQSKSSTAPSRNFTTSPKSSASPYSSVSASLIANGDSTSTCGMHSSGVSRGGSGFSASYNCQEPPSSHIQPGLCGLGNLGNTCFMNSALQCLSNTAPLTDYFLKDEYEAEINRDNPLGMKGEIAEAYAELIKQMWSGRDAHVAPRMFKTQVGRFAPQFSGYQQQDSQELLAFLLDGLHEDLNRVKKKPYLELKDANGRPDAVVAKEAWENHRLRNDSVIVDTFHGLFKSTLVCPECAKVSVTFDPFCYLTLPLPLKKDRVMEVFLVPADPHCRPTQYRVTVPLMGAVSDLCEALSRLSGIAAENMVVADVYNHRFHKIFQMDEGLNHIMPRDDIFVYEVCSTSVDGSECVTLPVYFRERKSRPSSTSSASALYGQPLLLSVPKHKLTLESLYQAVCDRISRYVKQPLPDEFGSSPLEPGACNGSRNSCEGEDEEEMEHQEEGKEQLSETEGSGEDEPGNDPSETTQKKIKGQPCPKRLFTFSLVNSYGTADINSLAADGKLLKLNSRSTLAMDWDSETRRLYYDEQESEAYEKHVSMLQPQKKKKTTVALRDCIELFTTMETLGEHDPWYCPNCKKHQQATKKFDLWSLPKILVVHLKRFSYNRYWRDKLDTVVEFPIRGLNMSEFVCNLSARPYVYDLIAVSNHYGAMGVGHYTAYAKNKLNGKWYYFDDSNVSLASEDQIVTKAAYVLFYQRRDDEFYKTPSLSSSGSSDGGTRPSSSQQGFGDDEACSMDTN
Procedure, shortened: as §1

Measured: log2 ratio of Biotin-Ahx-Ub-VS probe labelling

Sequence of USP34 (Q70CQ2 whole entry, the tested form may be a part): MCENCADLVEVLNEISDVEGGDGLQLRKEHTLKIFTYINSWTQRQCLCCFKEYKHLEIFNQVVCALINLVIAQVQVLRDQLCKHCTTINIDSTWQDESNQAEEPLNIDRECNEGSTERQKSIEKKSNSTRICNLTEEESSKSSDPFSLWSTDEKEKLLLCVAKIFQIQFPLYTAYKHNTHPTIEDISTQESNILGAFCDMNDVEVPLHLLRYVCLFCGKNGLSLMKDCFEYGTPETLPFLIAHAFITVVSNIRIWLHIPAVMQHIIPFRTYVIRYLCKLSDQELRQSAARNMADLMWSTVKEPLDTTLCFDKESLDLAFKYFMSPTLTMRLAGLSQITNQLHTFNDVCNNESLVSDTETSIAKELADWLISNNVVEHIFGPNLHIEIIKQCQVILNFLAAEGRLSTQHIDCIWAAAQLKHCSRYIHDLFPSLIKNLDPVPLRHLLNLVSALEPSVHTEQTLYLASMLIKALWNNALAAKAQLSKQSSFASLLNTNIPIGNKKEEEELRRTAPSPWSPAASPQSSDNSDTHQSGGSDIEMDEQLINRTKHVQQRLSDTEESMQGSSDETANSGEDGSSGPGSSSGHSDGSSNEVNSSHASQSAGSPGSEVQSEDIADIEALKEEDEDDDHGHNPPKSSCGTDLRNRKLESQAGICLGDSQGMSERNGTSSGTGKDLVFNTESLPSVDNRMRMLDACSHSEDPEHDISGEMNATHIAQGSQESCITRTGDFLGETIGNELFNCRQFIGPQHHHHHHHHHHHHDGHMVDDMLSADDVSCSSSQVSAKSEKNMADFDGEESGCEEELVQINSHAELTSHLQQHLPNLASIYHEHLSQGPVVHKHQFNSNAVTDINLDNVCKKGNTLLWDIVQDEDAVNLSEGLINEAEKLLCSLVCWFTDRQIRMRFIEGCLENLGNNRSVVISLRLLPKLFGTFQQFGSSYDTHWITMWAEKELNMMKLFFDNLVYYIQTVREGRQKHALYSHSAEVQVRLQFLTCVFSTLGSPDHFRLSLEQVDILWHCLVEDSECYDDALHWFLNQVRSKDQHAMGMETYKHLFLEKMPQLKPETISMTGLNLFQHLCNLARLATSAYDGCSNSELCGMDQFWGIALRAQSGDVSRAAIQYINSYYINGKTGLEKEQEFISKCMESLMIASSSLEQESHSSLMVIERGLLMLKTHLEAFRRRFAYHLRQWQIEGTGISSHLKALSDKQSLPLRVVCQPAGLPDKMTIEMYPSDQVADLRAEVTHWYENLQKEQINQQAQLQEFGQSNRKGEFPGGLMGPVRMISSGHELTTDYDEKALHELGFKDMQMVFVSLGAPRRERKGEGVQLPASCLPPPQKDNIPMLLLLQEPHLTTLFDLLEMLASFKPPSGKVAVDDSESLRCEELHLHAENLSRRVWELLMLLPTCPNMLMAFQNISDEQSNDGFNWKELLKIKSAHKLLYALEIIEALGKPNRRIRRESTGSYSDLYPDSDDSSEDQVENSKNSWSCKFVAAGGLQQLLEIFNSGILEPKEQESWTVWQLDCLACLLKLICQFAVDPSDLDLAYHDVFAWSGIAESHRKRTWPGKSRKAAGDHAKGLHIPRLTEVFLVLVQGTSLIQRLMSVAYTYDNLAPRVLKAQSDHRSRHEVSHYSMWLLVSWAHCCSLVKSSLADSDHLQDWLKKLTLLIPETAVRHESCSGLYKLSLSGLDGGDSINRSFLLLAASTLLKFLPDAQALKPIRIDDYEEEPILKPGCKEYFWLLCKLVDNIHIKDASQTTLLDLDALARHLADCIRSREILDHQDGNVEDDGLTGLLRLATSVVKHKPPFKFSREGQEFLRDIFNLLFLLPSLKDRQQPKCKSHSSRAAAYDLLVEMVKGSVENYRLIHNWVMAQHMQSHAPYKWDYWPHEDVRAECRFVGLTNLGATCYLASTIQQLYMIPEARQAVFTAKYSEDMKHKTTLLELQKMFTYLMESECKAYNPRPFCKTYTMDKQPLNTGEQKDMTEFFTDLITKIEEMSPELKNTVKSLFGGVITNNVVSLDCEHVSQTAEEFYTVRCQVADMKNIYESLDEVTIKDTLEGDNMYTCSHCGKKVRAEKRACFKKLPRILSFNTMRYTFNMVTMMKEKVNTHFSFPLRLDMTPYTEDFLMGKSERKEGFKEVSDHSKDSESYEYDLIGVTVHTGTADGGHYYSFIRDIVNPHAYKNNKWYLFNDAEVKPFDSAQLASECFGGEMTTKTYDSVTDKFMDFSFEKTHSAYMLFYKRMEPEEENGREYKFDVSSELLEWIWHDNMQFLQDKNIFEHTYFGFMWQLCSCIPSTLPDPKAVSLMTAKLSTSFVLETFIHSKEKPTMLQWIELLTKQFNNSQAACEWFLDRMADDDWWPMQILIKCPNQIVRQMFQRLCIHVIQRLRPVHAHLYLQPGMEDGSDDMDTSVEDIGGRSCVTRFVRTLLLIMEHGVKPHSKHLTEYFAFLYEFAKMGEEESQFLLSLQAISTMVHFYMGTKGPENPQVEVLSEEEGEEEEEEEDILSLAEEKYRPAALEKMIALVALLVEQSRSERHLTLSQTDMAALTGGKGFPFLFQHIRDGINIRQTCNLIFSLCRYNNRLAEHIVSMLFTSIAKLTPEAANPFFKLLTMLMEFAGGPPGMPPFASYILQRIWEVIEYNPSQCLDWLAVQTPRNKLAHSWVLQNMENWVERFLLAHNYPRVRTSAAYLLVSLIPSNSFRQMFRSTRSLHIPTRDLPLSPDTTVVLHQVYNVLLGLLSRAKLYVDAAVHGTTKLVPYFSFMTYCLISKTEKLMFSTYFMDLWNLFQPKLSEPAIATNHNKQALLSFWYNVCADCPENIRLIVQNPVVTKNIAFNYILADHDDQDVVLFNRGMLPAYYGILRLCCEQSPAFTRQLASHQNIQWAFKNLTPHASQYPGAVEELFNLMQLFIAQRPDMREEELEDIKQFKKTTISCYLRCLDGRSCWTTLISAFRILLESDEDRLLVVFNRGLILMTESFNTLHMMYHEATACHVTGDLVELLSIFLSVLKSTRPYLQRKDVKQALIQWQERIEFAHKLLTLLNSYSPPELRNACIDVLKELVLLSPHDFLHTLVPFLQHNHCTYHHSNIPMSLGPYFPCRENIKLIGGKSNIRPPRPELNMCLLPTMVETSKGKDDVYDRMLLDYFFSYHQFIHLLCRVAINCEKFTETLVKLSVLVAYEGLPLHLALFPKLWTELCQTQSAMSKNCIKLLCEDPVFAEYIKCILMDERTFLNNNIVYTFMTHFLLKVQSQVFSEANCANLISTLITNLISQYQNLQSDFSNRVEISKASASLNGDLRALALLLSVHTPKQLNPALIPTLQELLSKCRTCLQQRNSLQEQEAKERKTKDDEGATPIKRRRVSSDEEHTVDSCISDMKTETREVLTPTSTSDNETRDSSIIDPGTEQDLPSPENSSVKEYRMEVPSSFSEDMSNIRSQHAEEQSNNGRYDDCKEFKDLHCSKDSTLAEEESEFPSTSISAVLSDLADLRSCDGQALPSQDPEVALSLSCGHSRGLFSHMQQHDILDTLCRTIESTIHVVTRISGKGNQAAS

Cl.O=C(CCl)NCc1cc2c(nc1O)CCCC2
inactive: [1] -0.103 | [2] -0.408 | [3] -0.0702 | [4] -0.212 | [5] -0.0856
